Bioassay records (PubChem)
YopH inh: inhibitors of Yersinia enterocolitica YopH tyrosine phosphatase; fluorescence Ex485/Em525; inhibition, % (concentration not given with the values); hit rate 0.16% among 140,000; in the data active = inhibition above about 50%
RmlC RmlD mix: mixture blocks RmlC and RmlD coupled enzyme activity. RmlC/RmlD coupled enzyme inhibition, 384-well mixture HTS. inhibition, % at 5.5 µM. hit rate 0.39% among 110,000. AID 1532; in the data active = inhibition above about 30%, passing the limit was not always enough; inconclusive = no clear call, values can overlap the other calls
RmlCD fluor art: RmlC/RmlD fluorescence artifact, counter-screen; shares compounds with RmlC RmlD mix; RmlC/RmlD assay fluorescence artifact counter-screen; calls only; hit rate 96% among 360; AID 1696; call rule not given here;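 note: compound alone with no enzyme and no substrates present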
Numbers stand for hits; i = inactive; ? = inconclusive; nt = no result given; + = active, no number. Compounds with a hit are over-represented: about 0.41% of the library has one in this group of screens.

SMILES	YopH inh	RmlC RmlD mix	RmlCD fluor art
CCOC(=O)c1c2c(n(C)c1C)C(=O)C(=O)c1ccc(Br)cc1-2	88	i	nt
O=C(OCC(=O)N1CCN(C(=O)c2ccco2)CC1)c1cc(-c2ccc(Cl)c(Cl)c2Cl)nc2ccccc12	i	i	nt
Cc1nc(SCC(=O)CC(=O)OC(C)C)c(C#N)c(C)c1C	i	i	nt
O=c1cc(C(F)(F)F)c2sc(N3CCCCC3)nc2[nH]1	i	65	+
O=C(NCc1ccco1)c1cc2ccc(O)cc2oc1=O	i	86.3	+
CN(C(=O)c1ccncc1)c1nnc(-c2ccncc2)s1	i	103	+
CN(C(=O)C1CCOC1)c1nnc(-c2ccncc2)s1 (stereo unspecified)	i	48	+
CN1CC2(Cc3c1ccc1ccccc31)C(=O)OC(C)(C)OC2=O	i	+	+
O=C(NCc1ccccc1)C1=C[C@@H](C2CCCCC2)C[C@@H](OCCCCO)O1	nt	i	nt
COc1ccc2cc(CN(Cc3cccnc3)Cc3nnnn3Cc3ccccc3)c(=O)[nH]c2c1	i	33	i
O=C(/C=C/c1cccc([N+](=O)[O-])c1)Nc1cccc(NC(=O)c2cccs2)c1	i	nt	nt
N=c1ncn(Cc2ccccc2)c2nc(SCCOc3ccccc3)[nH]c12	i	nt	nt
Cc1cccn2c(=O)c3cc(C(=O)NC4CCCC4)c(=N)n(C4CCCC4)c3nc12	i	79	+
COc1cc([N+](=O)[O-])c(C(=O)N2CCOCC2)c([N+](=O)[O-])c1	i	nt	nt
CCCOc1ccc2c(C)c(CC(=O)OC)c(=O)oc2c1	i	i	nt
CSc1sc(C(=O)NN)c2c1C(O)CCC2 (stereo unspecified)	nt	i	nt
COC(=O)CSc1nc2cc(C)ccc2cc1C#N	i	i	nt
Cc1cccc(N2C(=O)CCC2=O)n1	i	nt	nt
COc1ccccc1Oc1c(C)oc2c(CN3CCN(CCO)CC3)c(O)ccc2c1=O	i	nt	nt
CCOC(=O)c1sc(NC(=O)CSc2nc3c(c(=O)n2-c2ccc(C)cc2)SCC3)c(C(=O)OCC)c1C	i	i	nt
CC(C)(C)c1nn2cnnc2n(/N=C/c2ccccc2)c1=O	i	nt	nt
Cc1ccc2c(c1)c1ncnc(N3CCC4(CC3)OCCO4)c1n2C	i	i	nt
Cc1ccc(S(=O)(=O)N(C)CCCC(=O)Nc2cccc3ccccc23)cc1	i	nt	nt
COC(=O)Cc1c(C)c2ccc(OCC(=O)N(C)C)cc2oc1=O	i	31	+
Cc1cc(C)c(Nc2cc(S(=O)(=O)O)c(N)c3c2C(=O)c2ccccc2C3=O)c(C)c1	i	nt	nt
SMILES	YopH inh	RmlC RmlD mix	RmlCD fluor art
O=c1cccc2n1Cc1cc3ccccc3nc1-2	i	55	+
N#Cc1c(C(F)(F)F)cc(-c2ccc(Cl)cc2)[nH]c1=O	i	i	nt
Cc1ccc(Cn2c(CCNc3nc(-c4ccc(Cl)c([N+](=O)[O-])c4)cs3)nc3cc(C(=O)NCCCO)ccc32)cc1	nt	i	nt
CCOc1cc(-c2nc3c(C)cccn3c2NCC2CCCO2)ccc1O (stereo unspecified)	i	43.6	+
CN(C)C(=O)COc1ccc2cc(-c3ccccc3)c(=O)oc2c1	i	55	+
Cc1cc(Br)ccc1SCC(=O)OCC(=O)Nc1ncc(C(F)(F)F)cc1Cl	i	nt	nt
O=C(COC(=O)C1(c2ccc(F)cc2)CCCC1)N1CCc2ccccc21	i	nt	nt
CCOC(=O)CC(=O)CSc1nc2ccc(C)cc2cc1C#N	i	+	+
C#CCNC(=O)C1=C[C@H](c2ccccc2)[C@@H](CCCO)[C@H](OCC)O1	nt	i	nt
CC1=C(C#N)C(c2cccnc2)C2=C(CCCC2=O)N1 (stereo unspecified)	i	32.1	+
COc1ccc(-c2nnc(-c3cc4ccccc4oc3=O)o2)cc1	i	i	nt
Cc1cc(C)cc(NC(=O)CSCc2nc3c(nnn3Cc3ccc(F)cc3)c(=O)[nH]2)c1	i	i	nt
C=CCn1c(=N)c(C(=O)NCCCOC)cc2c(=O)n3cc(C)ccc3nc21	i	nt	nt
COc1ccc(-c2nc(C#N)c(NCCCN3CCOCC3)o2)cc1	i	nt	nt
COc1ccc(-c2cc(C(F)(F)F)c(C#N)c(SCC(=O)Nc3nc(C)co3)n2)cc1	i	+	+
COc1ccc(CC(=O)NCc2nnc(SCc3ccc(C)cc3)n2C)cc1	i	nt	nt
O=C1COC(c2ccccc2)C2CCCCN12 (stereo unspecified)	i	nt	nt
CCOc1ccc(S(=O)(=O)Nc2nc3ccccc3nc2Nc2ccc(N3CCOCC3)cc2)cc1	i	nt	nt
CCOc1cccc2cc(-c3csc(NC(=O)CCC(=O)N4CCC(C)CC4)n3)c(=O)oc12	i	+	+
CN(C)c1ccc(C(=O)OCC(=O)NCC2CCCO2)cc1 (stereo unspecified)	i	i	nt
COC(C/C=C/[C@@H](O)[C@H](C)OCc1ccccc1)OC	nt	i	nt
COCCCNC(=O)c1cc2c(=O)n3cccc(C)c3nc2n(C(C)C)c1=N	i	64	+
COc1cc(/C=N/Nc2cccc(C)c2)ccc1OC(=O)c1ccco1	i	nt	nt
COC(=O)c1cc(=O)nc2sc(-c3ccc(F)cc3)nn12	i	i	nt
Cc1nc(NC(=O)/C=C/c2ccccc2)sc1C(=O)Nc1ccccc1Cl	i	37	+
SMILES	YopH inh	RmlC RmlD mix	RmlCD fluor art
CCOc1ccccc1Oc1c(C)oc2c(CN3CCN(C)CC3)c(O)ccc2c1=O	i	i	nt
O=C(O)c1cc2c(ccc3ccccc32)oc1=O	i	82	+
O=c1c2ccccc2[se]n1-c1ccccc1	i	57	+
COCC(=O)Nc1ccc(-c2cn3cccnc3n2)cc1	i	95.7	+
Cc1cc(=O)oc2cc(OC(=O)c3ccccc3)ccc12	nt	46	+
COc1ccc(CN2C(=O)[C@H]3Cc4c([nH]c5ccccc45)C(C)(C)N3C2=O)cc1	nt	i	nt
Cc1coc(NC(=O)CSc2nc(-c3ccc(Cl)cc3)cc(C(F)(F)F)c2C#N)n1	i	i	nt
COCCn1c(=N)c(C(=O)NCCc2ccc(OC)cc2)cc2c(=O)n3cccc(C)c3nc21	i	i	nt
O=C(COC(=O)c1cc(-c2ccco2)nc2ccccc12)NCc1ccccc1	i	i	nt
Cc1sc2nc(CSCC(=O)Nc3ccccc3C#N)[nH]c(=O)c2c1C	i	nt	nt
CCOCCCNC(=O)CN1C(=O)/C(=C/c2ccccc2)Sc2ccccc21	i	nt	nt
CN(C(=O)c1cccc(C#N)c1)c1nnc(C2CCOC2)s1 (stereo unspecified)	i	i	nt
O=C(O)c1cc(-c2ccco2)nc2ccccc12	i	54	+
COC(CNC(=O)c1coc2nc3ccccc3nc12)OC	nt	nt	i
Cc1nc(C(N)=O)nc2ccccc12	nt	i	nt
CCCCn1c(=O)[nH]c(=O)c2c1nc(-c1ccc(-c3ccccc3Br)o1)n2CCOC	i	i	nt
Cc1ccc2c(c1)CC1(CN2C)C(=O)OC2(CCCCC2)OC1=O	i	i	nt
N#Cc1c(-c2ccco2)cc(-c2cccnc2)nc1N	i	?	nt
N#Cc1nc(-c2cccs2)oc1N1CCOCC1	i	i	nt
CCO[C@@H]1OC(C(=O)N2CCOCC2)=C[C@H](c2ccccc2)[C@H]1CCCO	nt	i	nt
CCOc1cc(/C=C2/C(=N)N3C=CSC3=NC2=O)ccc1OCCCOc1ccccc1C	i	40.1	+
Cc1nc(NC(=O)/C=C/c2ccccc2)sc1C(=O)Nc1ccc(Cl)cc1	i	i	nt
COC(=O)Cc1c(C)c2ccc(OCC(C)=O)c(C)c2oc1=O	i	i	nt
